Results as given in PubChem BioAssay (EPA / NIEHS).
Values joined by “and” are separate entries in the source; they are usually repeats but may differ in a detail not shown here. Identical values can stand only once. Records with an inconclusive call do not appear. Active and inactive are the calls of the source. The calls were made as follows, unless noted: active = hit-call score of the fitted dose curve at least 0.9, where 1 is the maximum; inactive = score below 0.9.

Key:
[1] = molecular target: Estrogen-related receptor gamma (Homo sapiens) (UniProt P62508); assay: ATG_ERRg_TRANS: Attagene TRANS-FACTORIAL HepG2 Assay for human Estrogen-Related Receptor gamma (ERRg) (AID 2282977; active = hit-call score of the fitted dose curve at least 0.9, where 1 is the maximum;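 also: hits increase reporter signal over DMSO so potencies reflect activators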); details: HepG2 Attagene TRANS reporter, ERRg transactivation
How it was run: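 Transient HepG2 transfectants, 24 h compound exposure, GAL4-UAS reporter mRNA by RT-PCR/6-FAM labelling/capillary electrophoresis; positive direction vs DMSO.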

[2] = molecular target: Bile acid receptor (Homo sapiens) (UniProt Q96RI1); assay: ATG_FXR_TRANS: Attagene TRANS-FACTORIAL HepG2 Assay for Farnesoid X Receptor (FXR) (AID 2282979; active = hit-call score of the fitted dose curve at least 0.9, where 1 is the maximum;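 also: hits raise reporter mRNA above DMSO so AC50 marks FXR activation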); details: HepG2 Attagene TRANS FXR-GAL4 reporter transcription
How it was run: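 Read-out: fluorescent reporter transcripts quantified by capillary electrophoresis after RT-PCR of total RNA. Source cells were HepG2 transiently carrying chimeric NR-GAL4 plus GAL4-UAS reporter units, dosed 24 h. Activity fitted upward relative to DMSO baseline.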

[3] = molecular target: Oxysterols receptor LXR-alpha (Homo sapiens) (UniProt Q13133); assay: ATG_LXRa_TRANS: Attagene TRANS-FACTORIAL HepG2 Assay for human Liver X Receptor alpha (LXRa) (AID 2282980; active = hit-call score of the fitted dose curve at least 0.9, where 1 is the maximum); details: HepG2 Attagene TRANS reporter, LXRa transactivation
How it was run: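 Read-out: reporter transcript levels by RT-PCR plus capillary electrophoresis, fluorescence intensity. Transiently transfected HepG2, exogenous NR-GAL4 chimera, GAL4-UAS reporters; 24 h compound exposure. Activity = increase over DMSO negative control.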

[4] = molecular target: Oxysterols receptor LXR-beta (Homo sapiens) (UniProt P55055); assay: ATG_LXRb_TRANS: Attagene TRANS-FACTORIAL HepG2 Assay for human Liver X Receptor beta (LXRb) (AID 2282981; active = hit-call score of the fitted dose curve at least 0.9, where 1 is the maximum); details: HepG2 Attagene TRANS GAL4-LXRb reporter, mRNA
How it was run: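 HepG2 cells transiently transfected with multiple reporter transcription units carrying chimeric NR-Gal4 proteins acting on GAL4-UAS reporters; compound exposure 24 h. Reporter mRNA quantified by RT-PCR, 6-FAM labelling, HpaI digestion and capillary electrophoresis; gain of signal versus DMSO.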

[5] = molecular target: Hepatocyte nuclear factor 4-alpha (Homo sapiens) (UniProt P41235); assay: ATG_HNF4a_TRANS: Attagene TRANS-FACTORIAL HepG2 Assay for human Hepatocyte Nuclear Factor 4 alpha (HNF4a) (AID 2282982; active = hit-call score of the fitted dose curve at least 0.9, where 1 is the maximum); details: HepG2 HNF4a transactivation reporter, mRNA readout
How it was run: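 HepG2 cells transiently transfected with multiplexed GAL4-UAS reporter units responsive to chimeric NR-GAL4 proteins; compound exposure 24 h. Reporter mRNA quantified by RT-PCR, 6-FAM labelling, HpaI digestion and capillary electrophoresis; gain of signal versus DMSO baseline.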

[6] = ATG_M_32_TRANS: Attagene TRANS-FACTORIAL HepG2 Assay for M32 Transcription Factor (Internal Marker) (AID 2282984; active = hit-call score of the fitted dose curve at least 0.9, where 1 is the maximum;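 also: transcript level of a background control reporter unit measured by RT-PCR and capillary electrophoresis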); details: HepG2 Attagene TRANS M32 internal marker reporter
How it was run: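 HepG2 cells transiently transfected with multiple GAL4-UAS reporter transcription units, dosed for 24 hours; reporter mRNA quantified by RT-PCR, 6-FAM primer extension, HpaI digestion and capillary electrophoresis. Gain-of-signal fitted versus DMSO baseline; internal background-control marker.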

[7] = molecular target: Nuclear receptor subfamily 4 group A member 2 (Homo sapiens) (UniProt P43354); assay: ATG_NURR1_TRANS: Attagene TRANS-FACTORIAL HepG2 Assay for human Nuclear Receptor Related Protein 1 (NURR1) (AID 2282985; active = hit-call score of the fitted dose curve at least 0.9, where 1 is the maximum); details: HepG2 Attagene TRANS reporter, mRNA readout
How it was run: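 HepG2 cells transiently transfected with GAL4-UAS reporter units and chimeric NR-Gal4 constructs; chemical exposure 24 h. Reporter mRNA quantified by RT-PCR, fluorescent labelling and capillary electrophoresis; gain of signal fitted relative to DMSO baseline.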

[8] = molecular target: Transcriptional activator Myb (Homo sapiens) (UniProt P10242); assay: ATG_Myb_CIS: Attagene CIS-FACTORIAL HepG2 Assay for human Myeloblastosis (Myb) Proto-Oncogene Transcription Factor (AID 2282986); details: HepG2 Attagene CIS-FACTORIAL Myb reporter transcription; actives raise or lower the signal
How it was run: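 In this HepG2 transient-transfection format, cis-regulated reporter mRNA is quantified 24 h post-dosing by RT-PCR with capillary electrophoresis, fitted bidirectionally to DMSO baseline.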

[9] = molecular target: Nuclear respiratory factor 1 (Homo sapiens) (UniProt Q16656); assay: ATG_NRF1_CIS: Attagene CIS-FACTORIAL HepG2 Assay for human Nuclear Respiratory Factor 1 (NRF1) Orphan Gene (AID 2282987); details: HepG2 NRF1 cis-element reporter, Attagene multiplex; actives raise or lower the signal
How it was run: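 Using DMSO as baseline, gain- or loss-of-signal was fitted for reporter mRNA levels in HepG2 cells transiently transfected with cis-regulated reporter units. Samples were taken 24 h after dosing and read by RT-PCR with capillary electrophoresis.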

[10] = ATG_NFI_CIS: Attagene CIS-FACTORIAL HepG2 Assay for human Nuclear Factor I (NFI) (AID 2282989); details: HepG2 cis-regulatory reporter, NFI response element transcription; actives raise or lower the signal
How it was run: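 Reporter transcripts were measured by RT-PCR with fluorescent primer extension and capillary electrophoresis 24 h post-treatment. HepG2 cells carried transiently transfected cis-regulated reporter constructs reporting endogenous factor activity; gain or loss fitted against DMSO baseline.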

[11] = molecular target: Myc proto-oncogene protein (Homo sapiens) (UniProt P01106); assay: ATG_Myc_CIS: Attagene CIS-FACTORIAL HepG2 Assay for human Myelocytomatosis (Myc) Proto-Oncogene Transcription Factor (AID 2282990); details: HepG2, Attagene cis-reporter transcription factor activity; actives raise or lower the signal
How it was run: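 DMSO-normalised, bidirectionally fitted reporter mRNA signal. HepG2 cells transfected with cis reporter constructs, treated 24 h; transcripts detected by RT-PCR, 6-FAM primer extension and CE.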

[12] = ATG_NF_kB_CIS: Attagene CIS-FACTORIAL HepG2 Assay for human Nuclear Factor Kappa B (NF-kB) (AID 2282991); details: HepG2 Attagene cis-factorial NF-kB reporter mRNA; actives raise or lower the signal
How it was run: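 Endpoint from a 52-component multiplexed HepG2 reporter panel: cis-regulated transcription units transiently transfected, 24 h dosing, reporter mRNA quantified by RT-PCR and capillary electrophoresis, scored as increase or decrease against DMSO.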

[13] = ATG_NRF2_ARE_CIS: Attagene CIS-FACTORIAL HepG2 Assay for human Nuclear Factor Erythroid 2 Related Factor 2 (NFR2) response to Antioxidant Response Elements (ARE) (AID 2282992); details: HepG2 Attagene ARE/NRF2 reporter, transcription factor activity; actives raise or lower the signal;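 as to AC50: reporter mRNA level measured by RT-PCR and capillary electrophoresis fluorescence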
How it was run: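 Cis-factorial assay: transfected HepG2 reporter library, 24 h dosing, mRNA readout via RT-PCR/CE; DMSO-referenced bidirectional analysis.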

[14] = ATG_Oct_MLP_CIS: Attagene CIS-FACTORIAL HepG2 Assay for human Octamer-Binding Transcription Factor (Oct) (AID 2282993); details: HepG2 Attagene cis-factorial Oct reporter, mRNA; actives raise or lower the signal
How it was run: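 Readout is reporter transcript level from RT-PCR with fluorescent primer extension and capillary electrophoresis, fitted in both directions against DMSO. Transfected HepG2 reporter units report endogenous factor activity after 24 h dosing.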

[15] = molecular target: Cellular tumor antigen p53 (Homo sapiens) (UniProt P04637); assay: ATG_p53_CIS: Attagene CIS-FACTORIAL HepG2 Assay for human p53 Transcription Factor (AID 2282994); details: HepG2 p53 cis-element reporter, Attagene mRNA; actives raise or lower the signal
How it was run: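 Using HepG2 hepatoma cells carrying cis-acting multiplexed reporters, mRNA induction is detected after a 24 h exposure. Gain- and loss-of-signal responses are fitted relative to DMSO-treated cells.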

[16] = BSK_3C_TissueFactor: BioMAP Diversity Plus: 3C Assay for Tissue Factor Biomarker Activity (AID 2282997); details: BioMAP 3C HUVEC, tissue factor biomarker readout; actives raise or lower the signal
How it was run: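 Human vascular primary cells (umbilical vein endothelium) received test chemical; Tissue Factor was determined by ELISA at 24 h, and both gain and loss of signal versus DMSO were fitted.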

[17] = BSK_3C_uPAR: BioMAP Diversity Plus: 3C Assay for Urokinase-type plasminogen activator receptor (uPAR) Biomarker Activity (AID 2282998); details: BioMAP 3C HUVEC, uPAR biomarker ELISA; actives raise or lower the signal
How it was run: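 Cell-surface uPAR on HUVEC (3C system) read by ELISA at 24 h post-treatment, with DMSO as baseline and fitting in both directions. Parallel cultures stained with SRB to flag overt cytotoxicity.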

[18] = BSK_3C_VCAM1: BioMAP Diversity Plus: 3C Assay for Vascular cell adhesion molecule 1 (VCAM1) Biomarker Activity (AID 2282999); details: BioMAP 3C HUVEC, VCAM1 ELISA, cytokine-stimulated; actives raise or lower the signal
How it was run: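 Human umbilical vein endothelial cells were dosed with compound for 24 h, after which cell-surface VCAM-1 was quantified by ELISA. Bidirectional curve fitting used DMSO as negative control and activity baseline.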

[19] = ATG_M_06_TRANS: Attagene TRANS-FACTORIAL HepG2 Assay for M06 Transcription Factor (Internal Marker) (AID 2282983; active = hit-call score of the fitted dose curve at least 0.9, where 1 is the maximum); details: HepG2 Attagene TRANS M06 internal marker reporter
How it was run: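 After a 24 h chemical treatment of transfected HepG2, RNA underwent DNase I treatment, reverse transcription and reporter-specific PCR; labelled, HpaI-digested products were sized by capillary electrophoresis. Signal increase relative to DMSO defined activity.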

[20] = molecular target: Glucocorticoid receptor (Homo sapiens) (UniProt P04150); assay: ATG_GR_TRANS: Attagene TRANS-FACTORIAL HepG2 Assay for human Glucocorticoid Receptor (GR) (AID 2282978; active = hit-call score of the fitted dose curve at least 0.9, where 1 is the maximum;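 also: activators score as hits since higher reporter transcript over DMSO is fitted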); details: HepG2 Attagene TRANS GR reporter, mRNA transcription
How it was run: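 Exogenous NR-GAL4 fusion activity was assessed through induced GAL4-UAS reporter transcripts in transfected human HepG2 cells, quantified after 24 h by RT-PCR and fluorescent capillary electrophoresis with DMSO as baseline.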

Measured: AC50

Chain of Bile acid receptor (Homo sapiens) (Q96RI1 whole entry, looked up, the tested form may be a part): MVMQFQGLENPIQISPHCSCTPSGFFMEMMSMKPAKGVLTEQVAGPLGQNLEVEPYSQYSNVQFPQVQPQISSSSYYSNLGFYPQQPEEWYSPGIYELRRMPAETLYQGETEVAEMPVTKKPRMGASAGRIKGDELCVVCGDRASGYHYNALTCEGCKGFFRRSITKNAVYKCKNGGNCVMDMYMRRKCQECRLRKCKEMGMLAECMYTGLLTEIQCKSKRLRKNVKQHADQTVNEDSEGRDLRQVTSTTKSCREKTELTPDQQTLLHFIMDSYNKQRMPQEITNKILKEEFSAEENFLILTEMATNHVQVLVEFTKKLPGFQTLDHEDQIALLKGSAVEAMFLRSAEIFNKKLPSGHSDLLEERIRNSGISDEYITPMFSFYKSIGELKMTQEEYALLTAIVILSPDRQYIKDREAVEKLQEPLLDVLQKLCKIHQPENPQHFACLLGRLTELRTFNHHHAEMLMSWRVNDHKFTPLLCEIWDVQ
Chain of Oxysterols receptor LXR-beta (Homo sapiens) (P55055 whole entry, looked up, the tested form may be a part): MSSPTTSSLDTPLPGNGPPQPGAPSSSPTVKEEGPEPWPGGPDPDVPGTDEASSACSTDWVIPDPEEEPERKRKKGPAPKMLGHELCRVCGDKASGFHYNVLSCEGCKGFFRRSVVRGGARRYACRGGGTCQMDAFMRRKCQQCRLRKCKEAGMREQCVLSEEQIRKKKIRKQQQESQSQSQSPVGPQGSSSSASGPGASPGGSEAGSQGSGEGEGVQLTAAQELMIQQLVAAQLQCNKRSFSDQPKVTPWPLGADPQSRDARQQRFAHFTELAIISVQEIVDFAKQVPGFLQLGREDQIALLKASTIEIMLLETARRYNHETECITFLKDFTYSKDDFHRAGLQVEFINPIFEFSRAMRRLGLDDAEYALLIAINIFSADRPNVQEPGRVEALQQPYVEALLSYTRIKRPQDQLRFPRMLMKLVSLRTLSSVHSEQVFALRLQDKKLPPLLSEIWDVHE
Chain of Nuclear receptor subfamily 4 group A member 2 (Homo sapiens) (P43354 whole entry, looked up, the tested form may be a part): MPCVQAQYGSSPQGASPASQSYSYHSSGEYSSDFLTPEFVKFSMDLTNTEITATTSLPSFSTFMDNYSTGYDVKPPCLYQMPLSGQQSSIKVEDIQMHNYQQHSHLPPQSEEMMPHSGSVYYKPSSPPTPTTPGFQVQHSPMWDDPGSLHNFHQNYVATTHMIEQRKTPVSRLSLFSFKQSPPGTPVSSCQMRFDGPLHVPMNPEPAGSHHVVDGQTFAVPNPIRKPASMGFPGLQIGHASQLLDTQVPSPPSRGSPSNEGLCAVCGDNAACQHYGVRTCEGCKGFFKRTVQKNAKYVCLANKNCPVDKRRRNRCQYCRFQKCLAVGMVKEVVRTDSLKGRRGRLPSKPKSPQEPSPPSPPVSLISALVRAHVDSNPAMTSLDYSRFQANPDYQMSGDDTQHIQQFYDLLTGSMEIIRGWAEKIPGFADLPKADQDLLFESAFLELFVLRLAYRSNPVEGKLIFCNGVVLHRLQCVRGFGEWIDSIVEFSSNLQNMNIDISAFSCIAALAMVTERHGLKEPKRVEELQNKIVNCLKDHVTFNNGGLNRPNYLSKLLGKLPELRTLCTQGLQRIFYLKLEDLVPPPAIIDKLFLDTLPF
Chain of Oxysterols receptor LXR-alpha (Homo sapiens) (Q13133 whole entry, looked up, the tested form may be a part): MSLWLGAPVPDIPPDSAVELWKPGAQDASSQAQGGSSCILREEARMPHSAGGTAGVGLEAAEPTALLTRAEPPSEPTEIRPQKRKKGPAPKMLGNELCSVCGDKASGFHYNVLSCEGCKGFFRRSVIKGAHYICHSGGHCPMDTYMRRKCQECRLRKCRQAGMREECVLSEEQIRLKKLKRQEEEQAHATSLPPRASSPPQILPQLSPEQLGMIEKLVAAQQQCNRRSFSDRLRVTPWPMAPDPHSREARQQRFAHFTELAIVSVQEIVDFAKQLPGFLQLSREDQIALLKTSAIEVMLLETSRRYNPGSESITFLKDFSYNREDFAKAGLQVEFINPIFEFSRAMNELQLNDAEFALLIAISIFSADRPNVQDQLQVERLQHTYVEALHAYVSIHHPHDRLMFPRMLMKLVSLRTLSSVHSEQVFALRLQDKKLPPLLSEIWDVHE
Chain of Transcriptional activator Myb (Homo sapiens) (P10242 whole entry, looked up): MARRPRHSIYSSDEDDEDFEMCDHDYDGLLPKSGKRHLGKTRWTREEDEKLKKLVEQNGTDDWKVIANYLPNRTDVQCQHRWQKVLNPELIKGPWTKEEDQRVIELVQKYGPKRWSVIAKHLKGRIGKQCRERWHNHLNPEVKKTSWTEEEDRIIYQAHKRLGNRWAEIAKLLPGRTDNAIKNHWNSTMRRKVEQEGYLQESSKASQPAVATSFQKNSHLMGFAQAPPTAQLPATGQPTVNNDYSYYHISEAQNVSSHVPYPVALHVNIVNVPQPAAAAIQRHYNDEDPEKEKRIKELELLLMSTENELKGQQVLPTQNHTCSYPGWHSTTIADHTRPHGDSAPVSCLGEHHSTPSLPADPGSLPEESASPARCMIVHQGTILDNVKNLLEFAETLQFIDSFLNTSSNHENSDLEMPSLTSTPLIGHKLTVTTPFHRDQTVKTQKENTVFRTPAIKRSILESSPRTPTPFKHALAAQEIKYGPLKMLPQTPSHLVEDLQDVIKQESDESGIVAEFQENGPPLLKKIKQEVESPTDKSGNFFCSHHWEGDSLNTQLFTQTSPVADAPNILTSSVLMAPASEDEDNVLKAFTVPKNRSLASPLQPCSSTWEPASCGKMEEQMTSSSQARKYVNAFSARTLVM
Chain of Nuclear respiratory factor 1 (Homo sapiens) (Q16656 whole entry, looked up): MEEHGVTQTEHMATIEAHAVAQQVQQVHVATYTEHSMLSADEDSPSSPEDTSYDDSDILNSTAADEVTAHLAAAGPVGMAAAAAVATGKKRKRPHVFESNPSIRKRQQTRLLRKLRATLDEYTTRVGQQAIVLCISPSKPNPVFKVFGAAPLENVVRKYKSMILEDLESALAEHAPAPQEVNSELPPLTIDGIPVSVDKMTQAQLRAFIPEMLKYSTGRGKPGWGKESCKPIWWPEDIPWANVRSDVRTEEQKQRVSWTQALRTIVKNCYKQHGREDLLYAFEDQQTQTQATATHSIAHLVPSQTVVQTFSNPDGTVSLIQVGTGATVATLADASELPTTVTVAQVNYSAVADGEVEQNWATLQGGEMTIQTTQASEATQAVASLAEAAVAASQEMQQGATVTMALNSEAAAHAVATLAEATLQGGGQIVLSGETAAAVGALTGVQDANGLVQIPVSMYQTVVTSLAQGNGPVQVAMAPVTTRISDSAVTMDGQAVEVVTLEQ
Chain of Glucocorticoid receptor (Homo sapiens) (P04150 whole entry, looked up, the tested form may be a part): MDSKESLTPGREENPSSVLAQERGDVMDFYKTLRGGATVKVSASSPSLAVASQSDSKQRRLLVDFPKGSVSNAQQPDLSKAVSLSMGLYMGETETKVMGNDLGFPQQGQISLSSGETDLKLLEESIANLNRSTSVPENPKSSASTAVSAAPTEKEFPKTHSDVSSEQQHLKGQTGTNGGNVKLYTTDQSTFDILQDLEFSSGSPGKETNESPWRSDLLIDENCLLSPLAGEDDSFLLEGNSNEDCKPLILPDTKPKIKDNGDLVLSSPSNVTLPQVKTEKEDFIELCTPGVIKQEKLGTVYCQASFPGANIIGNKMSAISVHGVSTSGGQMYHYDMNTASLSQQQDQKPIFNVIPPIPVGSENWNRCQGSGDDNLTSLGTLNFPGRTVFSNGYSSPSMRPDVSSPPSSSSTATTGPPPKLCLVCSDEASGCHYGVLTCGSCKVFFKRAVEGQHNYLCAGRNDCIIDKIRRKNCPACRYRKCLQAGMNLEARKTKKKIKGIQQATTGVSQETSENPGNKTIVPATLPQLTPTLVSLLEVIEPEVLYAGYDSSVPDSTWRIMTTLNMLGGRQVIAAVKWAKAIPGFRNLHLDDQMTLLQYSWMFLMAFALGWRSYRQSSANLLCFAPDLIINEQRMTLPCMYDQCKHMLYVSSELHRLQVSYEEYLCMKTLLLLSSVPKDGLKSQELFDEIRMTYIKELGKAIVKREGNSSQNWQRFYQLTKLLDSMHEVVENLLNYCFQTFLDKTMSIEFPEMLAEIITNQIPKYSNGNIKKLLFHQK
Chain of Hepatocyte nuclear factor 4-alpha (Homo sapiens) (P41235 whole entry, looked up, the tested form may be a part): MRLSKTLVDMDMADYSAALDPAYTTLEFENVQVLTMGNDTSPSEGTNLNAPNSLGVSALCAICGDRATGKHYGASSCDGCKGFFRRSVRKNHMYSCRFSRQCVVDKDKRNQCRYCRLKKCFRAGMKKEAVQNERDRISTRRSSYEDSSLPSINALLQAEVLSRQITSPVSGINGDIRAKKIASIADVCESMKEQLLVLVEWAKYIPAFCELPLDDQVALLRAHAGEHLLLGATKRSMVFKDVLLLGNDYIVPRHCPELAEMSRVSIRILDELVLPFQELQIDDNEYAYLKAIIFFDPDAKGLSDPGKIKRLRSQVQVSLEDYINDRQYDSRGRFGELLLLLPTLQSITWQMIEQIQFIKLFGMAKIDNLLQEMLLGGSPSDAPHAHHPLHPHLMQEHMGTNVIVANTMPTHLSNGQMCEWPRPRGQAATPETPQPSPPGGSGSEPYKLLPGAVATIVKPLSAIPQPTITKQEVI
Chain of Cellular tumor antigen p53 (Homo sapiens) (P04637 whole entry, looked up): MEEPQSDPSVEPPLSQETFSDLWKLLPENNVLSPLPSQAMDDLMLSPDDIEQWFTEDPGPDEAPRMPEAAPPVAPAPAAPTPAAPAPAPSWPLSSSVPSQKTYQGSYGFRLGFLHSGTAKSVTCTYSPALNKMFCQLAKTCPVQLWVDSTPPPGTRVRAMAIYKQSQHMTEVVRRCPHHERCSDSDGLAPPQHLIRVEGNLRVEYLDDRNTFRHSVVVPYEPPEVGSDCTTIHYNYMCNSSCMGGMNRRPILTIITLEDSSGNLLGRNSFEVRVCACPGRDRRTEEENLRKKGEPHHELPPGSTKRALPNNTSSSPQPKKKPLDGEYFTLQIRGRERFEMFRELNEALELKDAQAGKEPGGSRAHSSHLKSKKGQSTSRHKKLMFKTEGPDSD

CNS(=O)(=O)C(F)(F)C(F)(F)C(F)(F)C(F)(F)C(F)(F)C(F)(F)C(F)(F)C(F)(F)F
not listed: [19] | [20]
inactive: all other assays above

OCC(O)CC(F)(F)C(F)(F)C(F)(F)C(F)(F)C(F)(F)C(F)(F)C(F)(F)C(F)(F)F (centres undefined)
not listed: [6] | [20]
inactive: all other assays above

OCCCC(F)(F)C(F)(F)C(F)(F)C(F)(F)C(F)(F)C(F)(F)C(F)(F)C(F)(F)F
active: [7] 7.38 µM | [15] 30.7 µM | [16] 13.1 µM and 26.1 µM | [17] 19.6 µM and 42.2 µM | [18] 39.9 µM and 46 µM
not listed: [13]
inactive: all other assays above

Nc1c(Br)cc([N+](=O)[O-])cc1Br
active: [13] 27.4 µM
not listed: [4] | [7] | [16] | [17] | [18]
inactive: all other assays above

CCCCCCCCCCCCCC[P+](CCCC)(CCCC)CCCC
active: [10] 1.24 µM | [13] 0.719 µM | [14] 0.903 µM
not listed: [1] | [5] | [7] | [15] | [16] | [17] | [18]
inactive: all other assays above

CCOCOCC
not listed: [1] | [5] | [11] | [16] | [17] | [18] | [19]
inactive: all other assays above

Cc1cc(O)c(C(C)(C)C)cc1C(C)(C)C
active: [3] 2.99 µM | [4] 4.8 µM | [7] 5.29 µM | [13] 11.1 µM | [16] 3.4 µM | [17] 3.82 µM | [18] 4.42 µM
not listed: [1] | [5]
inactive: all other assays above

CCCCCCCCCCCC(=O)Cl
active: [7] 67.6 µM | [12] 123 µM | [13] 74.5 µM
not listed: [1] | [3] | [16] | [17] | [18]
inactive: all other assays above
